Measurements taken from PubChem BioAssay (EPA / NIEHS).
Where “and” joins values, the source holds several entries; their conditions need not be identical. Identical values can stand only once. The source holds several records for some structures; these can differ, active in one and inactive in another. Calls of active or inactive are those of the source. Rule for the calls: active = hit-call score of the fitted dose curve at least 0.9, where 1 is the maximum; inactive = score below 0.9.

Tests used:
[1] = read-out: Urokinase-type plasminogen activator receptor (uPAR), PLAUR (gene 5329); assay: BSK_CASM3C_uPAR: BioMAP Diversity Plus: CASM3C Assay for Urokinase-type plasminogen activator receptor (uPAR) Biomarker Activity (AID 2283054); conditions: primary human coronary artery smooth muscle cells; actives raise or lower the signal;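 note: cell-surface uPAR protein level quantified by ELISA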
[2] = read-out: Vascular cell adhesion molecule 1 (VCAM1), VCAM1 (gene 7412); assay: BSK_CASM3C_VCAM1: BioMAP Diversity Plus: CASM3C Assay for Vascular cell adhesion molecule 1 (VCAM1) Biomarker Activity (AID 2283055); conditions: primary human coronary artery smooth muscle cells; actives raise or lower the signal;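 note: VCAM-1 protein level quantified by ELISA on the cells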
[3] = read-out: Collagen III, COL3A1 (gene 1281); assay: BSK_hDFCGF_CollagenIII: BioMAP Diversity Plus: hDFCGF Assay for Collagen III Biomarker Activity (AID 2283056); conditions: primary human foreskin fibroblasts; actives raise or lower the signal
Procedure, shortened: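 Human foreskin fibroblast primary cultures sampled 24 h after dosing; Collagen III quantified by ELISA. Signal fitted bidirectionally against DMSO baseline.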

[4] = read-out: Epidermal growth factor receptor (EGFR), EGFR (gene 1956); assay: BSK_hDFCGF_EGFR: BioMAP Diversity Plus: hDFCGF Assay for Epidermal growth factor receptor (EGFR) Biomarker Activity (AID 2283057); conditions: primary human foreskin fibroblasts; actives raise or lower the signal
Procedure, shortened: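 hDFCGF system, primary human foreskin fibroblasts; compound 24 h; EGFR measured by ELISA; DMSO = negative control/baseline; bidirectional fitting.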

[5] = read-out: Interleukin-8 (IL8), CXCL8 (gene 3576); assay: BSK_hDFCGF_IL8: BioMAP Diversity Plus: hDFCGF Assay for Interleukin-8 (IL8) Biomarker Activity (AID 2283058); conditions: primary human foreskin fibroblasts; actives raise or lower the signal
Procedure, shortened: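 Primary human foreskin fibroblasts (hDFCGF system) dosed with chemical; IL-8 measured by ELISA 24 hours later. Bidirectional curve fitting relative to DMSO baseline; cytotoxicity tracked in parallel cultures by SRB total protein staining.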

[6] = BSK_hDFCGF_Proliferation: Cell Proliferation Assessment in the BioMAP Diversity Plus: hDFCGF Assay (AID 2283059); conditions: primary human foreskin fibroblasts;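 note: curves fitted for both rise and fall of signal versus DMSO baseline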
Procedure, shortened: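 Steps: dose primary human dermal fibroblasts (foreskin); […] fix in 10% TCA; stain with 0.1% SRB; read 560 nm; fit gain or loss of signal against DMSO.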

[7] = read-out: Macrophage colony-stimulating factor (MCSF), CSF1 (gene 1435); assay: BSK_hDFCGF_MCSF: BioMAP Diversity Plus: hDFCGF Assay for Macrophage colony-stimulating factor (MCSF) Biomarker Activity (AID 2283060); conditions: primary human foreskin fibroblasts; actives raise or lower the signal
Procedure, shortened: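 Human foreskin fibroblast primary cultures; M-CSF measured by ELISA 24 hours after chemical dosing. Bidirectional fitting relative to DMSO, with overt cytotoxicity tracked by parallel SRB total-protein staining (0.1% SRB, 10% TCA fixation, 560 nm).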

[8] = read-out: TIMP metallopeptidase inhibitor 1 (TIMP1), TIMP1 (gene 7076); assay: BSK_hDFCGF_TIMP1: BioMAP Diversity Plus: hDFCGF Assay for TIMP metallopeptidase inhibitor 1 (TIMP1) Biomarker Activity (AID 2283062); conditions: primary human foreskin fibroblasts; actives raise or lower the signal
Procedure, shortened: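 Human foreskin fibroblast primary cultures dosed for 24 h; secreted/surface TIMP-1 quantified by ELISA. Bidirectional curve fitting against DMSO baseline; cytotoxicity tracked in parallel cultures by SRB total-protein staining.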

[9] = read-out: Monokine induced gamma interferon (MIG), CXCL9 (gene 4283); assay: BSK_hDFCGF_MIG: BioMAP Diversity Plus: hDFCGF Assay for Monokine induced gamma interferon (MIG) Biomarker Activity (AID 2283063); conditions: primary human foreskin fibroblasts; actives raise or lower the signal
Procedure, shortened: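 MIG/CXCL9 measured by ELISA 24 h after dosing primary human skin fibroblasts. Activity fitted in both directions against DMSO controls. Cytotoxicity was checked in parallel cultures by SRB staining read at 560 nm.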

[10] = read-out: Matrix Metallopeptidase 1 (MMP1), MMP1 (gene 4312); assay: BSK_hDFCGF_MMP1: BioMAP Diversity Plus: hDFCGF Assay for Matrix Metallopeptidase 1 (MMP1) Biomarker Activity (AID 2283064); conditions: primary human foreskin fibroblasts; actives raise or lower the signal
Procedure, shortened: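 Primary human foreskin fibroblasts exposed to chemicals for 24 h; MMP1 measured by ELISA. Cytotoxicity tracked by SRB staining in parallel cultures; bidirectional fit relative to DMSO.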

[11] = read-out: Plasminogen activator inhibitor-1 (PAI1), SERPINE1 (gene 5054); assay: BSK_hDFCGF_PAI1: BioMAP Diversity Plus: hDFCGF Assay for Plasminogen activator inhibitor-1 (PAI1) Biomarker Activity (AID 2283066); conditions: primary human foreskin fibroblasts; actives raise or lower the signal
Procedure, shortened: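 Primary dermal fibroblasts (human foreskin), hDFCGF system; compound 24 h; PAI-1 by ELISA; bidirectional fit vs DMSO control.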

[12] = read-out: Intercellular Adhesion Molecule 1 (ICAM1), ICAM1 (gene 3383); assay: BSK_KF3CT_ICAM1: BioMAP Diversity Plus: KF3CT Assay for Intercellular Adhesion Molecule 1 (ICAM1) Biomarker Activity (AID 2283067); conditions: primary human keratinocytes with fibroblasts; actives raise or lower the signal
Procedure, shortened: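 Human keratinocyte–foreskin fibroblast co-culture was treated for 24 h. Cell-surface ICAM-1 was quantified by ELISA, fitted bidirectionally relative to DMSO. Cytotoxicity was checked in parallel cultures by SRB total-protein staining.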

[13] = read-out: Interferon-gamma inducible Protein 10 (IP10), CXCL10 (gene 3627); assay: BSK_KF3CT_IP10: BioMAP Diversity Plus: KF3CT Assay for Interferon-gamma inducible Protein 10 (IP10) Biomarker Activity (AID 2283068); conditions: primary human keratinocytes with fibroblasts; actives raise or lower the signal
Procedure, shortened: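 KF3CT co-culture (keratinocytes + foreskin fibroblasts), 24 h compound, IP-10 by ELISA; bidirectional fit vs DMSO baseline.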

[14] = read-out: Interleukin-1 alpha (IL1a), IL1A (gene 3552); assay: BSK_KF3CT_IL1a: BioMAP Diversity Plus: KF3CT Assay for Interleukin-1 alpha (IL1a) Biomarker Activity (AID 2283070); conditions: primary human keratinocytes with fibroblasts; actives raise or lower the signal
Procedure, shortened: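 Primary human keratinocyte plus foreskin fibroblast co-culture, dosed and measured at 24 h in 96-well plates. IL-1a level quantified by ELISA; bidirectional fit relative to DMSO.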

Measured: AC50

[Cd+2].[Cl-].[Cl-]
inactive: [4]
active: [1] 9.94 µM and 6.24 µM | [2] 4.05 µM and 3.51 µM | [3] 3.57 µM and 4.55 µM | [4] 156 nM | [5] 24.2 µM and 23 µM | [6] 919 nM and 655 nM | [7] 939 nM and 1.2 µM | [8] 1.12 µM and 1.63 µM | [9] 9.86 µM and 5.69 µM | [10] 3.97 µM and 4.18 µM | [11] 601 nM and 305 nM | [12] 29.2 µM and 27.5 µM | [13] 35.2 µM and 33.4 µM | [14] 33.8 µM and 30.1 µM
